# High-throughput results deposited in PubChem by National Center for Advancing Translational Sciences (NCATS).
# PK Bst – pyruvate kinase (B. stearothermophilus) modulation | purified pyruvate kinase, luminescence ATP production; ribose 5-phosphate activator present at AC10 | 51,000 compounds, 1.2% hits | Potency, µM | AID 361; in the data active = potency below about 11 µM; inconclusive = mostly about 12 µM to 25 µM;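 the screen sought inhibitors and activators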;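 note: scaled between full activation by ribose 5 phosphate and full inhibition by luteolin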
# ALOX15 inhib – blocks human 15-lipoxygenase activity; purified 15hLO-1, xylenol orange hydroperoxide absorbance; 74,000 compounds, 1.4% hits; Potency, µM (series often up to 57.1 µM), for the others: top-dose activity change, negative = inhibition, usual class: inhibitors; P16050; note: % is set by controls: 0 for no effect and ±100 for the full control effect; nearly all actives have a fitted effect of over 55% in size
#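 Inhibition is scored from a chromogenic endpoint. After 15 min enzyme-compound contact, arachidonic acid (50 uM final) reacts 6 min with 40 nM 15hLO-1 at room temperature, then Fe-XO reagent is added for 30 min and absorbance ratio recorded.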
# Tau fil binding – tau filament binding | P10636 | recombinant tau filaments, thioflavin S fluorescence, 15 h; filaments grown with octadecylsulfate alongside compound | Potency, µM (top dose mostly 57.1 µM), inactives show at the highest dose activity change, negative = inhibition | 71,000 compounds, 2% hits | AID 596;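 note: % is set by controls: 0 for no effect and ±100 for the full control effect; actives lower thioflavin S fluorescence by blocking filaments or displacing dye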
# Target sequence (P10636 whole entry, looked up): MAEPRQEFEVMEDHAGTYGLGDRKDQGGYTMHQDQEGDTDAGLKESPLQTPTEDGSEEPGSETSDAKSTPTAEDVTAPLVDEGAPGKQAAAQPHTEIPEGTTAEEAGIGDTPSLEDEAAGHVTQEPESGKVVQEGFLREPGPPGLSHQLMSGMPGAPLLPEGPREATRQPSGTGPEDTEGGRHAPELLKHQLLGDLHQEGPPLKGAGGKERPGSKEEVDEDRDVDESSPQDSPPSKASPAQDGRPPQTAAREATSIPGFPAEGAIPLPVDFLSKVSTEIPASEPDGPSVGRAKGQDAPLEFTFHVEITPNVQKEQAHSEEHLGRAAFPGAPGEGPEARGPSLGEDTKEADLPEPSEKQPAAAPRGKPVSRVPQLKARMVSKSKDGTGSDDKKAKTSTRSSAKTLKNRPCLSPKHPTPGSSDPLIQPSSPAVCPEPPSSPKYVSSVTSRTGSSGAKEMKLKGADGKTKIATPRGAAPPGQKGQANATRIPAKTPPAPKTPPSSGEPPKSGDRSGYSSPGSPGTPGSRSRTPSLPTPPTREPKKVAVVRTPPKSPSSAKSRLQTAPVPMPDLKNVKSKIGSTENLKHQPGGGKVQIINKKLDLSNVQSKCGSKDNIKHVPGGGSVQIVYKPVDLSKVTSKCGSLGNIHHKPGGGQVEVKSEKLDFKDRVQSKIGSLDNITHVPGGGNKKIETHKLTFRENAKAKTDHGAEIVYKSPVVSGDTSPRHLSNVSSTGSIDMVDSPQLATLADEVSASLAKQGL
#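 Recombinant tau protein (human, 1 uM final) plus 30 uM ODS in HEPES pH 7.4 with NaCl, DTT and thioflavine S. Compound present from the start; fluorescence at 510 nm after 15 h, 37 C.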
# HEK293 cAMP cs – counter-screen for TSHR agonists: cAMP increase in parental HEK293; parental HEK293 CNG cAMP sensor, membrane potential fluorescence; Potency, µM (series often up to 57.1 µM), for inactives: at the highest dose activation, actives largely listed as activators; 73,000 compounds, 2.5% hits; note: % of control where 0% means no effect; nearly all actives have a fitted effect of over 55% in size
#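 Counterscreen for endogenous-receptor signalling: CNG-channel HEK 293 cells report cAMP rise by membrane depolarization. After 60 min dye equilibration with 100 uM RO 20-1724, compounds incubated 30 min before bottom-read fluorescence at 590 nm.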
# TSHR agonist – TSH receptor (human) agonism. HEK293-CNG-TSHR cells (CNG channel as cAMP sensor), membrane potential dye, cAMP. Potency, µM (highest dose often 57.1 µM), for inactives: top-dose activation, hits mostly activators. 73,000 compounds, 0.48% hits. P16473; active = well fitted activation curve with a large enough effect in the main read-out, with a control signal flat, not every such curve was filed as active; inconclusive = small, poorly fitted or top-dose-only effect, or a change in a side signal; inactive = no such curve, though single readings can be large or run the other way; % of control where 0% means no effect;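 note: the control signal comes from parental cells without the receptor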
#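 HEK 293 cells stably expressing TSHR and a cAMP-gated CNG channel; parental CNG-only cells as counterscreen. Cells preloaded 60 min with membrane potential dye plus 100 uM RO 20-1724, then compound 30 min; fluorescence read at 590 nm.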
# Luciferase inh – blocks Photinus pyralis firefly luciferase activity. 72,000 compounds, 2.2% hits. purified firefly luciferase, luminescence, 8 min. P08659. AID 411. Potency, µM (doses to about 57.1 µM), without a hit: at the top dose activity change, negative = inhibition, usual class: inhibitors; note: % is set by controls: 0 for no effect and ±100 for the full control effect; nearly all actives have a fitted effect of over 40% in size
#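 Firefly luciferase (PKLight detection mix) with 10 uM ATP in pH 7.2 imidazole buffer (KCl, MgCl2, Tween 20, BSA). Compounds tested across a concentration series (qHTS). Luminescence read after 8 min at ambient temperature.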
# * hit, by the source's call; i = inactive; u = inconclusive; x = no result shown; [ ] = another dose, or the depositor's remark. In the library only some 7.8% were active in any assay of this set; here they are far more common. Unless noted, calls come from the whole dose curve; as a rule, active = well fitted curve in the direction sought with a large enough effect; inconclusive = small, poorly fitted or top-dose-only effect, or another doubt; inactive = no such curve, though single readings can be large; an effect the other way counts as inactive or inconclusive. Potency is the fitted concentration of half-maximal effect.
SMILES,PK Bst,ALOX15 inhib,Tau fil binding,HEK293 cAMP cs,TSHR agonist,Luciferase inh
O=C(CCC(=O)OCC(F)(F)C(F)F)Nc1ccc(Cl)cc1,x,9.9%,-14.5%,31.6µM*,u,-0.2%
COc1ccc2[nH]c(C(=O)O)c(NS(=O)(=O)c3ccc(OC)c(OC)c3)c2c1,x,-22.3%,20µM*,1.8%,0.8%,-0.7%
Cc1cc(=O)[nH]c(Nc2ccc(C(=O)OC(C)C)cc2)n1,>57,-3.7%,-7.9%,-0.6%,-11.7%,-8.4%
Brc1ccc(-c2nc(-c3ccccc3)no2)o1,i,-6.2%,1.6%,8.1%,17.8%,12.6µM*
O=C(NCc1ccco1)c1cc2ccccc2o1,x,20µM*,8.0%,23.1%,21.2%,-3.3%
O=c1cnc2cnc(N3CCNCC3)nc2n1Cc1ccc(F)cc1,x,7.0%,-0.1%,10.9%,2.8%,1.3%[11.4 µM]
CC(=O)Nc1ccc(-c2cc3ccccc3o2)cc1,u,x,x,x,x,3.98µM*
O=C(Nc1nc2c(s1)CCCC2)c1ccc(Br)o1,x,u,61.6%[11.4 µM],11.1%[11.4 µM],12.2%[11.4 µM],6.31µM*
COc1cc(/C=N/O)ccc1OCc1ccc(C(=O)O)cc1,0.388*,x,x,x,x,0.316µM*
Cc1ccc(Nc2nc(CSc3nnnn3C)cs2)cc1,u,-13.1%,15.8µM*,4.2%,7.1%,12.6µM*
COc1ncc2nc(-c3ccc(F)cc3)c(=O)n(C)c2n1,x,2.0%,204.4%,3.8%,0.2%,1.3%[11.4 µM]
CC(=O)Oc1ccc2c(c1)CCC1C2CC[C@@]2(C)C1CC(OC(C)=O)C2OC(C)=O (stereo partly drawn),x,-1.9%,x,x,x,x
COc1ccc(/C=N/n2c(SC)nnc2-c2ccccc2)cc1C,x,-13.6%,95.6%,25.1µM*,u,0.4%
COc1ccc(NC(=O)c2ccc(S(=O)(=O)N(C)C)cc2)cc1OC,>57,-26.8%,-10.2%,-3.3%,-1.4%,-3.1%
COc1ccc(-c2cc(C(F)(F)F)n3ncc(C(=O)NCC4CCCO4)c3n2)cc1 (stereo not drawn),>57,-7.9%,-26.2%,10µM*,u,4.1%
CCC(C)C(=O)O[C@H]1C[C@@H](C)C=C2C=C[C@H](C)[C@H](CC[C@@H]3C[C@@H](O)CC(=O)O3)C21 (stereo partly drawn),x,1.4%[25.6 µM],x,x,x,x
CO[C@H]1COC(=O)C/C=C\[C@@H](C)COC(=O)[C@@H](C)NC(=O)C/C=C\[C@@H]1C,x,-1.2%[11.4 µM],x,3.3%[11.4 µM],3.1%[11.4 µM],0.0%[11.4 µM]
O=C1c2ccccc2C(Cc2ccncc2)(Cc2ccncc2)c2ccccc21,x,u,u,3.16µM*,u,-0.1%
C/C(=N/O)c1ccc2cc(Br)c3ccccc3c2c1,x,-2.2%[11.4 µM],-9.8%[11.4 µM],-1.8%[11.4 µM],-0.8%[11.4 µM],1.1%[11.4 µM]
COc1ccccc1-c1nccc(N2CCN(C)CC2)n1,x,10.5%,0.9%,28.2%,25.7%,1.6%[2.29 µM]
COc1cccc(C(=O)Nc2cnc(NC(=O)c3ccco3)cc2C)c1,>57,-19.1%,0.3%,-5.8%,0.3%,-4.1%
COc1cccc(-c2noc(C3CCCN(C(=O)Cc4ccccc4)C3)n2)c1 (stereo not drawn),>57,-3.4%,-8.7%,u,u,-0.2%
NC(=O)c1cc(Br)cc2c3c([nH]c12)CCCC3,0.687*,7.94µM*,i,3.3%,-13.2%,-2.5%
FC(F)(F)c1cccc(N2CCN(c3nnnn3-c3ccccc3)CC2)c1,>57,4.3%,4.9%,31.6µM*,u,-1.3%
COc1cccc(NC(=O)c2ccccc2-c2nc(-c3cccc(C)c3)no2)c1,x,-8.5%,59.8%,15.8µM*,u,-19.3%
SMILES,PK Bst,ALOX15 inhib,Tau fil binding,HEK293 cAMP cs,TSHR agonist,Luciferase inh
Oc1ccc(Nc2nc(-c3ccc(O)cc3)cs2)cc1,7.96*,u,u,-19.9%,-41.7%,15.8µM*
COC(=O)c1ccccc1NC(=O)CN1CCN(C23CC4CC(CC(C4)C2)C3)CC1,>57,-9.0%,81.1%,7.94µM*,u,1.5%
O=C(Nc1nnc(Cc2ccccc2)s1)c1cccs1,>57,2.6%,-1.8%,-7.0%,-4.1%,-17.6%
COc1ccc(-n2nnc3c(=O)n(Cc4ccccc4C)cnc32)cc1,>57,0.8%,16.0%,27.1%,x,1.7%
COc1ccc(N2CCN(c3oc(COc4ccccc4)nc3C#N)CC2)cc1,>57,-5.6%,u,0.794µM*,u,-0.3%
COc1ccc(OCCSc2nnc(-c3ccccc3)n2N)cc1,>57,12.6µM*,-1.5%,14.3%,14.8%,-2.1%
CO[C@@H]1COC(=O)C/C=C\[C@@H](C)[C@@H]2C=C[C@H](O)[C@@H](COC(=O)CCC[C@H]1C)O2,x,9.4%[11.4 µM],x,-0.8%[11.4 µM],-3.3%[11.4 µM],0.6%[11.4 µM]
COc1ccc(NC(=O)C2CSC3c4ccccc4C(=O)N23)cc1 (stereo not drawn),10.8*,x,x,x,x,-0.3%[25.5 µM]
N[C@@H](Cc1cccnn1)C(=O)O,x,0.5%[11.4 µM],4.0%[11.4 µM],-2.1%[11.4 µM],-1.2%[11.4 µM],0.7%[11.4 µM]
O=C1CC(SCCO)C(=O)N1c1ccc(Oc2ccccc2)cc1 (stereo not drawn),>57,-1.4%,6.1%,0.5%,-0.6%,0.1%
CCOC(=O)C1CCCN(CC(=O)NC2=Nc3ccccc3N=C(C)C2c2ccccc2)C1 (stereo not drawn),>57,2.3%,0.9%,29.7%,25.1µM*,-0.2%
Cc1ccc2c(c1)c1cccc3c1n2CCN3CCC(N)=O,x,12.6µM*,5.01µM*,-23.1%,-29.3%,10µM*
COc1ccc(C(=O)Nc2cc(C)on2)cc1,x,-0.4%[11.4 µM],-3.4%[11.4 µM],2.5%[11.4 µM],0.2%[11.4 µM],10µM*
COc1ccc(-c2noc(C3CCCN(C(=O)CCc4ccccc4)C3)n2)cc1 (stereo not drawn),>57,-12.0%,0.3%,25.1µM*,u,1.5%
Cc1nnc(SCC(=O)Nc2nsc(-c3ccccc3)n2)s1,x,-2.2%,3.6%,2.1%,-2.7%,-11.7%
COC(=O)c1cc2c(C)nn(-c3ccccc3)c2s1,>57,-0.2%,19.1%,29.5%,15.9%,0.3%
CCc1nc(N2CCCC(C)C2)c2oc3ccccc3c2n1 (stereo not drawn),>57,-18.7%,2.1%,15.8µM*,u,2.5%
CC(C)(C)CNCCO,x,1.0%[11.4 µM],-0.6%[11.4 µM],-5.3%[11.4 µM],1.4%[11.4 µM],3.6%[11.4 µM]
O=C(c1ccco1)N1CCC[C@@]2(CCN(c3ccccn3)C2)C1,x,-1.2%,14.4%,u,u,-1.4%[11.4 µM]
COc1ccccc1-c1nc(Nc2ccncc2)c2ccccc2n1,x,u,59.6%,4.1%,6.8%,2.7%[2.29 µM]
C=CCSC1=N/C(=C\c2ccc3c(c2)OCO3)C(=O)S1,x,-22.0%,19.3%,14.9%,5.8%,-0.6%
O=C(O)[C@H](Cc1ccccc1)N1Cc2ccccc2C1=O,x,u,-9.0%,26.8%,2.2%,1.5%
NC(N)=NCCSSCCN=C(N)N,x,x,-6.5%,-6.4%,x,0.2%
